Reference: PubChem BioAssay (NCI)
About 83,000 compounds went through this panel and 20% of them were active in at least one assay; those are over-represented in the sample as a whole.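 Assay: single dose, 48 h. Readout: percent growth (0 = no net growth; negative = cell death). Active: <10.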 Unmarked numbers belong to inactive results. Calls of active or inactive are those of the source.

The molecules below were run on HL-60(TB) leukemia (assay: NCI-60 one-dose screen, 48 h (100 = growth as untreated, 0 = no growth, -100 = all killed)). Details: 10 µM unless noted.

Question: With COc1ccc(-c2cc(-c3cn(-c4cccc(Cl)c4)nc3-c3ccc(OC)cc3)on2)cc1 as the molecule, how does the growth read?
Answer: Its growth is 93.6%.

Question: How did the growth turn out when O=C(/C=C/c1cn(-c2ccccc2)nc1-c1ccccc1)OCc1cn(-c2cccc([N+](=O)[O-])c2)nn1 was run?
Answer: The growth was 93%.

Question: How did the growth turn out when Cc1cc(/C=C2\SC(=Nc3ccccc3)N(C3CCCC3)C2=O)c(C)n1-c1ccc(Cl)cc1 was run?
Answer: The growth was -27.3% (active).

Question: N/C(=N\C(N)=N\c1nc2ccccc2s1)c1cnccn1 was tested. Which growth did it give?
Answer: Its growth is 0.412% (active).

Question: NC(N)=NC(N)=Nc1cc2ccccc2c2ccccc12 was tested. Which growth did it give?
Answer: Its growth is 28.8%.

Question: With Cn1ccnc1C(=O)/C=C/c1ccc(CC(=O)Nc2ccccc2)cc1 as the molecule, how does the growth read?
Answer: Its growth is -27.2% (active).

Question: Which growth does the source give for CC1(C)OCC(COC(c2ccccc2)(c2ccccc2)c2ccccc2)O1 (stereo not given) here?
Answer: Its growth is 99.9%.

Question: Which growth does the source give for CC/C=C\C/C=C/C=C1/C(=O)C=C[C@@H]1C/C=C\CCCC(=O)OC here?
Answer: The growth was 8.98% (active).

Question: How did the growth turn out when O=C(O)c1ccc(Cl)cc1Nc1ccc(F)cc1 was run?
Answer: Its growth is 90.2%.

Question: Which growth does the source give for CCOC(=O)Cn1nnc(-c2ccc(OCc3ccccc3F)cc2)n1 here?
Answer: Its growth is 102%.

Question: With Cc1ccc(S(=O)(=O)NCCNc2nccc(-c3c(-c4cccc(N)c4)nc4sccn34)n2)cc1 as the molecule, how does the growth read?
Answer: Its growth is 110%.

Question: C/C(=N\Nc1ccc(Cl)cn1)c1ccc2ccccc2n1 was tested. Which growth did it give?
Answer: Its growth is -15.3% (active).

Question: With O=C1c2ccccc2C(=O)c2c1ccc(C(=O)O)c2[N+](=O)[O-] as the molecule, how does the growth read?
Answer: The growth was 65.1%.

Question: With Cc1cc(C)cc(Nc2ccc([N+](=O)[O-])c(NCCN3CCOCC3)n2)c1 as the molecule, how does the growth read?
Answer: The growth was -13.9% (active).

Question: With COc1cc(/C=C/C(=O)c2cc(-c3ccc(C(F)(F)F)cc3)ccc2O)cc(OC)c1OC as the molecule, how does the growth read?
Answer: The growth was 13.9%.
